Source: ChEMBL document CHEMBL3433997, “St. Jude Leishmania screening dataset” (2016)

What follows are compounds tested against Glucose transporter (Leishmania mexicana) (UniProt O61059) (assay: ST_JUDE_LEISH: Cytotoxicity at 2uM final concentration against transgenic Leishmania Mexicana promastigotes LmGT2 that are glucose transport deficient and complemented with the L. Mexicana glucose transporter 2. Activity is measured by DNA content using SYBR green in vitro).
Type: functional
With `COc1ccc2ncc(F)c(CCN3CCC(NCc4cc(OC)c5c(c4)OCCO5)CC3)c2n1` the inhibition was 1.31%. For `O=C(Nc1cccc(-c2ccc(-c3nc4ccccc4[nH]3)cc2)c1)Nc1ccc2c(c1)OCO2`, the inhibition was 0.06%. With `Cc1ccc(/C=C/C(=O)NCCCCCN2CCN(C(=O)Nc3ccc(Cl)c(C(F)(F)F)c3)CC2)cc1` the inhibition was 0.88%. `COc1ccccc1CCNc1nc(C)cc(N[C@@H](Cc2ccccc2)C(=O)NCCOc2ccccc2)n1` showed an inhibition of -2.09%. Work on `COc1ccccc1Cn1ccnc1SCC(=O)Nc1cc(C(F)(F)F)ccc1Cl` yielded an inhibition of -1.55%. `Nc1ccnc2ccc(OCCCCCCc3ccccc3)cc12` was tested, and the inhibition was -1.14%. Work on `COc1ccc(Cc2nc3c(n2C(C)=O)SC(c2ccc(Cl)c(Cl)c2)=NN3C(C)=O)cc1` yielded an inhibition of 5.39%. Work on `CC1CN(c2ccc(C(=O)NCC3CC3)cc2NC(=O)OCc2ccccc2)CC(C)O1` (stereo not given) yielded an inhibition of -0.78%. In the case of `CC(C)CC(=O)N1CCNC[C@@H]1C(=O)NC1CC1`, the inhibition is reported as -0.37%. Compound `Cc1[nH]c(C)c(-c2ccc(Oc3ccccc3)cc2)c(=O)c1Br` has an inhibition of -0.53%. `Cc1noc(C)c1-c1cccc(CNCc2cccc(-c3csc(-c4nc5ccccc5[nH]4)c3)c2)c1` was tested, and the inhibition was 1.31%. `Cc1cccc(-c2ccc(NC(=O)C3CCN(Cc4cccc(O)c4)CC3)cc2)c1` showed an inhibition of -0.58%. `CC(=O)c1cccc(NC(=O)N2CCCN(CCCCCNC(=O)/C=C/c3ccc(Cl)c(Cl)c3)CC2)c1` gave an inhibition of -0.6%. `CCC(C)C(COC(=O)c1cc(OC)c(OC)c(OC)c1)N(C)CCN(C)C(COC(=O)c1cc(OC)c(OC)c(OC)c1)C(C)CC` (stereo not given) gave an inhibition of -0.47%. With `Cc1cccc2nc(-c3cccc(-c4ccc(NC(=O)c5c[nH]cn5)cc4)c3)[nH]c12` the inhibition was -1.26%. In the case of `c1ccc(Nc2nc(-c3ccccn3)cs2)nc1`, the inhibition is reported as -2.43%. With `COc1ccc(CNCc2cccc(-c3ccc(-c4nc5ccccc5[nH]4)s3)c2)cc1` the inhibition was 2.44%. `COC(=O)c1cccc(CNCc2ccc(-c3ccc(-c4nc5cc(F)ccc5[nH]4)s3)cc2)c1` showed an inhibition of 1.42%. For `CC1(C)NC(N)=NC(=N)N1OCc1ccc2ccccc2c1CON1C(=N)N=C(N)NC1(C)C`, the inhibition was 3.06%. With `Cc1cccc2nc(-c3ccc(-c4ccc(CN5CCCC(O)C5)cc4)s3)[nH]c12` (stereo not given) the inhibition was 3.86%. `COc1ccc(OC)c2c1CCN(C)C2Cc1cccc2ccccc12` (stereo not given) gave an inhibition of 1.61%. In the case of `COc1ccnc(NCCCNCc2cn(S(=O)(=O)c3ccccc3)c3ccccc23)c1`, the inhibition is reported as 0.11%. Compound `CCN(CC)c1ccc2nc(N)nc(N)c2c1Cl` has an inhibition of 4.52%. `c1cc(CNCC2CCCO2)cc(-c2csc(-c3nc4ccccc4[nH]3)c2)c1` (stereo not given) showed an inhibition of 2.04%. For `COc1cccc(OC)c1-c1ccccc1NC(=O)N1CCCc2cc(C)ccc21`, the inhibition was 2.07%.
